# Assay results taken from article PMC4336329 (PLoS ONE, 2015).
# Out of some 310,000 compounds screened, about 14,000 (4.5%) showed an effect of 50% or more. Effects have a minus sign here. For the sample, strong results were picked, then their nearest neighbours and some compounds at random.
# Molecular target: human ether-à-go-go-related gene (hERG) potassium channel (human, UniProt Q12809)
# Assay: primary screen, population patch clamp on CHO cells stably expressing hERG; higher = less effect of the substance
# 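Further: peak tail current of the secondary pulse compared with the same well before compound.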
# human ether-à-go-go-related gene (hERG) potassium channel, sequence (Q12809 whole entry, looked up): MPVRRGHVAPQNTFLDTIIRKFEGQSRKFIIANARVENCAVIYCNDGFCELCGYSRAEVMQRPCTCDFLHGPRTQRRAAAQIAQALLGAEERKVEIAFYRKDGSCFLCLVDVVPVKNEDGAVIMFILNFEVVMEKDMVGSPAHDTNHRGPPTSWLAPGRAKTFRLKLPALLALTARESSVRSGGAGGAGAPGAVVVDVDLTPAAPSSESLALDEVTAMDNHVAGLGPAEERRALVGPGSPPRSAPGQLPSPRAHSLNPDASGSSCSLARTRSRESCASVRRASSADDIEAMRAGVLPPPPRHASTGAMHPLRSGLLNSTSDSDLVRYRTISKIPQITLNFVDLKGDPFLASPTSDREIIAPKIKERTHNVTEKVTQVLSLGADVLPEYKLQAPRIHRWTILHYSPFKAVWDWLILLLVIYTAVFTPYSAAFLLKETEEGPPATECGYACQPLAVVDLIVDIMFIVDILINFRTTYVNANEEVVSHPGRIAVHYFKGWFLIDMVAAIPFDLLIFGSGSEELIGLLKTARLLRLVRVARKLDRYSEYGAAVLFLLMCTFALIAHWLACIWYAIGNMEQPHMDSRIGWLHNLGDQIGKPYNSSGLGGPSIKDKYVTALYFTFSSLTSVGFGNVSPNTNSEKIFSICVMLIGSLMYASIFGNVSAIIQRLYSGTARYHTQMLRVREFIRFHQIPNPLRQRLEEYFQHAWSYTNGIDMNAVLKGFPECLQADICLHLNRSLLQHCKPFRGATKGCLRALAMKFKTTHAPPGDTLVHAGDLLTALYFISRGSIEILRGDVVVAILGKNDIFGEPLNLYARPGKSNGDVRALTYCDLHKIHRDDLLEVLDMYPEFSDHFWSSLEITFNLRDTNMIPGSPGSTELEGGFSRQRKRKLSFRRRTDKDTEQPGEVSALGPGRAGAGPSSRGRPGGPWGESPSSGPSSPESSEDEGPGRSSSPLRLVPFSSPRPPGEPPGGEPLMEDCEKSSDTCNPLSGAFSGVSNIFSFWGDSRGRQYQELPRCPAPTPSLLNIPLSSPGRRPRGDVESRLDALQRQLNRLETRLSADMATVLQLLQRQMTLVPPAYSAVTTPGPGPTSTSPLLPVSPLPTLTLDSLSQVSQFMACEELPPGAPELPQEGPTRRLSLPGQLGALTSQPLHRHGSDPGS
row,Compound,"hERG current change (%, negative = inhibition) at 10uM [%]"
1,CC(=O)c1ccc(NC(=O)CSc2nnc(-c3ccncc3)n2C2CC2)cc1,-5.46
2,Cc1ccc(NC(=O)C(c2ccccc2)N2CCN(CC(=O)N3CCOCC3)CC2)cc1Cl (stereo not drawn),-67.4
3,Cc1cccc(NC(=O)CNC(=O)c2ccc(-n3cncn3)c([N+](=O)[O-])c2)c1C,-9.18
4,O=C(O)CC1S/C(=N\N=C2\C(=O)Nc3ccccc32)N(c2ccc(O)cc2)C1=O (stereo not drawn),-53.7
5,CCCC(=O)Nc1ccc(Oc2ccc(NC(=O)CCC)cc2)cc1,2.76
6,Cn1c(=O)c2c(nc(SCCN3CCOCC3)n2Cc2ccccc2)n(C)c1=O,-32.5
7,Cc1ccc(NC(=O)C(=O)NCCN2CCN(C(=O)C(c3ccccc3)c3ccccc3)CC2)cc1,-9.93
8,O=[N+]([O-])c1cccc(S(=O)(=O)Nc2ccc(S(=O)(=O)NCC3CCCO3)cc2)c1 (stereo not drawn),-0.96
9,O=C(C1CCCN1S(=O)(=O)c1cccc2nsnc12)N1CCN(c2ccccc2)CC1 (stereo not drawn),-69.5
10,CC1CC(C)CN(C(=O)CCCn2c(=O)c3cccn3c3cccnc32)C1 (stereo not drawn),-11
11,Nc1c(C=C2C=CC(=O)C=C2)c(=O)nc2sc(CC(=O)N3CCCC3)nn12,8.79
12,Cc1cc(Cl)c(S(=O)(=O)N2CCN(c3ccccn3)CC2)cc1OCC(=O)NC1CCCCC1,-56.9
13,O=C(CCC(=O)N1CCOc2ccc(Cl)cc21)NCCCN1CCN(c2ccccc2F)CC1,-66.5
14,CCCNC(=S)N1CCN(c2nc(C)nc3sc4c(c23)CCCC4)CC1,-31.5
15,Cc1ccc(/C(N)=N/OC(=O)c2ccc3ccccc3c2)cc1,0.62
16,CC1S/C(=N/N=C/c2ccco2)N(Cc2ccc(F)cc2)C1=O (stereo not drawn),-11.3
17,CCOC(=O)N1CCC(N2Cc3cccc(C(=O)NCc4ccccn4)c3C2=O)CC1,-34.5
18,CCc1noc(C)c1C(=O)N1CCOCC1,14.4
19,CCOC(=O)N1CCN(CC(O)COCc2ccccc2)CC1.Cl (stereo not drawn),-4.06
20,CC1Cc2nc(SCC(=O)Nc3nc4ccccc4s3)n(C)c(=O)c2S1 (stereo not drawn),-20.1
21,CCOc1ccc(CCNC(=O)COC(=O)c2ccc(S(=O)(=O)N3CCCC3)cc2)cc1OCC,25.7
22,C=CCn1c(SCC(=O)N2CC(=O)Nc3ccccc32)nc2scc(-c3ccccc3)c2c1=O,-1.72
23,CCN1/C(=C/c2cc[n+](C)cc2)C=Cc2cc(C)ccc21.[I-],-72.2
24,CC(C)[C@H](NC(=O)c1ccccc1F)C(=O)Nc1ccc2c(c1)OCO2,5.82

row,Compound,"hERG current change (%, negative = inhibition) at 10uM [%]"
1,CCOC(=O)C(CCCOc1ccccc1)C(=O)OCC,-14.3
2,CC(=O)NCCc1ccc(S(=O)(=O)Nc2ccc3c(c2)OCCO3)cc1,12.3
3,CN1CCN(C2Cc3ccc(F)cc3Sc3cc(F)c(Cl)cc32)CC1.CS(=O)(=O)O.O (stereo not drawn),-77.3
4,CC(=O)NC12CC3CC(C1)CC(C(=O)Nc1nc4ccc(S(C)(=O)=O)cc4s1)(C3)C2,-1.14
5,Cc1ccc(NC(=O)N2CCN(C(=O)C3CCCO3)CC2)cc1 (stereo not drawn),9.64
6,CCOc1ccc(N(C)Cc2cc(=O)oc3ccc(OCC)cc23)cc1,-1.17
7,CN1CCN(CCOCCOc2c(Cl)cc(Cl)cc2Cl)CC1.O=C(O)C(=O)O,-26.9
8,CCOC(=O)C1CCCN(c2c(C(=O)c3ccccc3)cnc3ccccc23)C1 (stereo not drawn),-26.5
9,COC(=O)CSc1nccc(C)n1,14.6
10,CCn1c(=O)c(C(=O)CC#N)c(N)n(Cc2ccccc2)c1=O,-4.73
11,CC(=O)Nc1ccc(NC(=O)CSc2ccc(-c3ccco3)nn2)cc1,-2.54
12,CCOC(=O)N1CCN(c2cc(N3CCOCC3)c(F)cc2[N+](=O)[O-])CC1,-18.2
13,COc1ccc(N(C(=O)CNC(=O)c2ccco2)C(C(=O)NC2CCCC2)c2ccncc2)cc1 (stereo not drawn),13.1
14,COc1ccc(CCC(N)=O)cc1OC,11.1
15,O=C(CN1C(=O)C2(OCCO2)c2ccccc21)c1ccc(F)cc1,2.09
16,CCCCn1c(=NC(=O)c2ccco2)c(C(=O)OCC)cc2c(=O)n3ccccc3nc21,-71.7
17,Cc1ccc(-c2c[n+](Cc3cccc(Cl)c3)c3n2CCC3)cc1.[Br-],-57.7
18,O=S(=O)(c1ccccc1)N1CCN(Cc2cccc(Cl)c2)CC1,-18.1
19,Cc1ccc(C)c(CN2CCC(CNC(=O)Nc3ccc(C)c(C)c3)CC2)c1,-74.3
20,CN1CCN(c2ccc(NC(=O)c3ccc(-c4ccc(Cl)cc4)o3)cc2)CC1,11.5
21,Cc1cc(C)n2nc(C(=O)OCC(=O)Nc3ccc4c(c3)OCCO4)nc2n1,3.56
22,Cc1cc2oc(=O)cc(CN3CCN(Cc4ccccc4)CC3)c2cc1O,-53.3
23,Cc1nnc2ccc(-c3cccc(NS(=O)(=O)c4cc(F)ccc4F)c3)nn12,-0.0273
24,Cc1nc2ncnn2c(N2CCC(C(=O)NCC3CCCO3)CC2)c1Cc1ccccc1 (stereo not drawn),-17.6

row,Compound,"hERG current change (%, negative = inhibition) at 10uM [%]"
1,COc1ccccc1-c1oc2ccccc2c1C#CCCCCO,22.6
2,O=C(Nc1nc2ccccc2s1)c1cccc(S(=O)(=O)N2CCc3ccccc32)c1,-7.03
3,Cl.O=C(COc1ccc(Br)cc1CNCCc1ccccc1)NCc1ccccc1,-61.1
4,CC1(c2ccccc2)NC(=O)N(Cc2ccc([N+](=O)[O-])cc2)C1=O (stereo not drawn),-31
5,CCOC(=O)C1(Cc2cccc(F)c2)CCN(Cc2cnn(CC)c2)CC1,-32.2
6,Cn1c(CCNC(=O)c2ccco2)nc2cc([N+](=O)[O-])ccc21,-26
7,CC(C)Oc1ccc(C(=O)Nc2ccc(N3CCCCC3)cc2)cc1,-2.32
8,CCOC(=O)/C=C(\C)Sc1cc(=O)oc2ccccc12,-40.4
9,COc1ccc(CCNC(=S)Nc2ccc(C)cc2C)cc1,2.89
10,COc1ccc(C(=O)C2CCN(CC(=O)NCc3ccccc3)CC2)cc1,-46.3
11,CC(=O)C(C)n1c(CN(C)Cc2ccccc2)nc2c1c(=O)n(C)c(=O)n2C (stereo not drawn),-5.4
12,CN(C)CCOC(c1ccc(Cl)cc1)c1ccccn1.O=C(O)/C=C/C(=O)O (stereo not drawn),-43
13,COc1ccnc(CN(C)C(=O)C2CCC(=O)N(Cc3cccc(C(F)(F)F)c3)C2)c1 (stereo not drawn),-18.6
14,CCOC(=O)Cn1c(=N)n(CCOc2ccc(F)cc2)c2ccccc21.Cl,-65.8
15,CC(OC(=O)/C=C/c1ccc(Br)cc1)C(=O)N1CCOCC1 (stereo not drawn),-10.8
16,O=C(NCCO)c1ccc2[nH]c3c(c2c1)CCCC3,-0.0914
17,O=C(c1ccccc1F)N1CCc2ccccc21,-7.14
18,CCCC1C(=O)Nc2ccccc2N1C(=O)c1cccc(C)c1 (stereo not drawn),2.13
19,COc1ccc(C(=O)C2CCN(C(=O)c3ccco3)CC2)cc1,-13.4
20,Cc1ccc(S(=O)(=O)Nc2c(NC3CCCCC3)c3ccccc3oc2=O)cc1C,2.53
21,C=CCOc1ccccc1CN1CCC(Oc2cc(C(=O)NC3CC3)ccc2OC)CC1,-72.2
22,CN(C)CC/C=C1\c2ccccc2Sc2ccc(Cl)cc21.Cl,-56.7
23,Cc1cc(C)c2c(=O)[nH]n(C3CC(C)N(C)CC3C)c2n1 (stereo not drawn),4.5
24,COc1ccccc1N=Nc1c(O)[nH]c2ccc(Br)cc12,14.2

row,Compound,"hERG current change (%, negative = inhibition) at 10uM [%]"
1,Cc1cccc(NC(=O)CNC(=O)COc2ccc(-c3ccc(C#N)cc3)cc2)c1C,4.86
2,COc1ccc(OC)c(CN2CCC(N3CCC(C(=O)NC4CC4)CC3)CC2)c1,-11.1
3,Cc1nc(CN2CCN(C(=O)c3ccc(C(C)(C)C)cc3)CC2)cs1.Cl,-3.25
4,CC(C)C[C@H]1CN=C(Nc2ccccc2)N1CC1CCCCCC1,-60.6
5,CCCCCCC(=O)N/N=C/c1ccc(Br)cc1,1.25
6,CC(OC(=O)COc1ccccc1Cc1ccccc1)C(=O)N(C)c1ccccc1 (stereo not drawn),-0.572
7,CCOC(=O)c1sc(NC(=O)c2ccco2)nc1C,13.3
8,COc1ccc(S(=O)(=O)N2CCC3(CC2)OCCN3S(=O)(=O)c2ccccc2)cc1OC,0.907
9,CN(Cc1ccccc1)S(=O)(=O)c1ccc(Cl)c(C(=O)NCc2ccc3c(c2)OCO3)c1,5.48
10,c1cncc(-c2nc(-c3ccc4c(c3)OCCO4)cs2)c1,-4.72
11,COc1ccccc1C(c1nnnn1Cc1ccccc1)N1CCN(c2nc3ccccc3s2)CC1.Cl (stereo not drawn),23.1
12,CCCCCCNc1cc2n(c(=O)n1)CCc1cc(OC)c(OC)cc1-2,-46.7
13,CC(=O)[O-].[K+].c1ccc2c(c1)OCCOCCOc1ccccc1OCCOCCO2,-74.7
14,CN1C(=O)C(=Cc2coc3ccccc3c2=O)C(=O)N(C)C1=O,2.32
15,CCc1noc(C)c1C(=O)NC1CCCc2c1cnn2-c1ccc(C(C)(C)C)cc1 (stereo not drawn),10.2
16,CC(=O)N1CCN(C(=O)c2ccc(Cl)c(NC(=O)c3cccs3)c2)CC1,-15.3
17,CNC(=S)NNC(=O)c1c(C)nc2cc(C)ccn12,7.15
18,COCCNC(=O)c1nn2cccnc2c1Cl,-11.3
19,Cc1nnc(NC(=O)c2ccc(S(=O)(=O)N3CC(C)OC(C)C3)cc2)o1 (stereo not drawn),12.6
20,CC(C)(C)NS(=O)(=O)c1cc(C(=O)Nc2sccc2C#N)ccc1Cl,4.98
21,COc1ccc(CNCC(O)(c2ccccc2)c2ccc(F)cc2)cc1OC (stereo not drawn),-61.2
